Among the data in publication PMC12136788 are binding signal values, retold here.

The chains are these.
B1: chr3:49066234:49066235:-_ENSG00000178035_ENST00000326739|hu_hu|FALSE|FALSE (ssRNA)
RNA: GGGAGUUCUACAGUCCGACGAUCAGAAGUCAGGUCCACCUGGUCUGCAGUGAAGUCGAUGUACCCAGGGAGAAUGAGAAAGUCAUUGUAGGUGAGGCCGUCUCCGCAGUUGAAGAGCUGCUGUGCUGUGAGUCCGUCGUCUGGCAACAGAGGAUUGAGCAUCA
B2: chr8:87366250:87366251:-_ENSMUSG00000003814_ENSMUST00000003912|mus_mus|FALSE|FALSE (ssRNA)
RNA: GGGAGUUCUACAGUCCGACGAUCGAGCAGAUGAAAUCUCAAGCCUAGGGCUUCUCCUCUACACCCCUGUUCCUAGAGUUGGAGGGUAGUGACCAAAAGAUGGAGAAAGGGAGGGACAGAAGGAAAAGAUGUUGAUUCAAAAAUCAACAGAGGAUUGAGCAUCA
B3: chr7:75932113:75932114:+_ENSG00000106211_ENST00000248553|hu_hu|hu_hu_hu_mus_False|28_98 (ssRNA)
RNA: GGGAGUUCUACAGUCCGACGAUCCUGCGACCACUCAUCCGGCAGCCGGGGCACCCCGAAAGCUUGAUCGAAGAGGCGGCUGUGUGCAGGGUACCAGUCCCGGAAUGCCCAGCUGGGCGGGCUCCGCAGCAGCGAGAAGGGCACCAACAGAGGAUUGAGCAUCA
B4: chr4:88367131:88367132:-_ENSMUSG00000070923_ENSMUST00000094993|mus_hu|motif|central (ssRNA)
RNA: GGGAGUUCUACAGUCCGACGAUCUUGGUAAUUGCUAGCUUCCAAAAGCAAAUUCACGCAGGUAUUGUCUGUUCUCAUGAAAUCGGCUGUCUGCACGUAAUUGAUGAGAUCCUGUGGUGUCAUCAGUGGAAAUCGAAUAUUCUUCAACAGAGGAUUGAGCAUCA
B5: chr8:104447970:104447971:+_ENSG00000164934_ENST00000297579|hu_hu|hu_hu_hu_mus_False|48_108 (ssRNA)
RNA: GGGAGUUCUACAGUCCGACGAUCAUAUACCUCCCUGCUUCGGCUCUUGUCCACAGGAAAGAUUCUAAUAGACUUAUCAAAGCUGGCAGACACAAACUCCUUCCCAGUGGGAGAGUAGUCCACAUCAAGUACUGCAGACACGUGCAACAGAGGAUUGAGCAUCA
B6: 31532532_31534450_220_CDS_ENSG00000082213_ENST00000325366|human|control|control (ssRNA)
RNA: GGGAGUUCUACAGUCCGACGAUCGAAAUGUAAAAAACUUACAUUACUGGCAGGAAGAUGCUUUGAGCCUAUGGCCCGGUAUAUAAAGGGUAGAACCUCCUGAUGAUCCUCCACCACCCACACUGGGAGCUUGGGGUAACGCCGCAACAGAGGAUUGAGCAUCA

Over roughly 24,000 sequences, “enrichment r” has its median near 0.99; the highest 2% begin near 3.7. These entries were drawn from the full list.

For the test, the target named is T1, UNK ZnF1-3 (human, UniProt Q9C0B0 31-174).
T1 sequence: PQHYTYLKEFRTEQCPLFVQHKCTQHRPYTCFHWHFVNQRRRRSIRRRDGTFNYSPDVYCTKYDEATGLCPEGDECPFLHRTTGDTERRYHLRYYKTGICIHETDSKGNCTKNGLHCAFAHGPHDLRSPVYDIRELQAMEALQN
The experiment in a line: nsRBNS (natural sequence RNA bind-n-seq); RBNS binding buffer (assumed for nsRBNS): 25 mM Tris pH 7.5, 150 mM KCl, 3 mM MgCl2, 0.01% Triton X-100, 500 ug/ml BSA, 20 U/ml SUPERase-In, 4 C; UNK is unkempt and MSI1 is Musashi-1; names of the RNAs are library labels; protein concentration not given here; high values mean tight binding.
B1 displayed a binding signal of 1.62 enrichment R.

B2: the binding signal stood at 1.61 enrichment R. To B3 belongs 0.901 enrichment R; to B4, 0.896 enrichment R; to B5, 1 enrichment R. The molecule B6 yielded a binding signal of 0.807 enrichment R.
